# According to the supplement of paper PMC8728848:
# This excerpt belongs to a sample that is enriched for the strongest signals.
# B1: PX14379A-bvu-539-28-539 (Bacteroides vulgatus) (protein)
# chain: EPYSEIIEEDYVPTEADEIALLATTYSQLRFVMDWYGLFDLQEESGDVIVTPTRPNGWDDGGTYKQMHKHTWDNQQGQPQSIWDYCYKGIANANKILKRADEGFFTEESKPKVVAEVKGVRALWYSILCDTHGNIPIQTSFSEEVPVQSTRKQVFDFIINELKEVMPNLPTEVNKSTYGRLTQWGAKCLMARMYLNAGVYTGTPMWNECLEQCNDIINSGLFSLETNYTDIFKTENSGCVETIFAIPYDEVYNEGDNNGPVFGAHMKFLSSNSRKVFNMQTTPWGGSAANPQFINSYDPDDMRLKYTWLQGDQYSPDGVLITTFPNKLPSIYKTDTDDGYRVGKYEIKVGAKSLLSNDFPYFRYTEVLLMKAECLLRLGQNETEAAHIVSQIRERAFRESAHPEKATVDAAWLKGDTHINYGTLDEKGQIDDAGNTEVVELGGLYDEWGWEFAAEARRRTDMIRFGTYQKKSWFNHTPTANDLNGNSILFPIHLDHLNTNPNLQQNPGYAGK
# Experiments:
# Assay in all cases: glycan array binding signal (z-score within array); higher = stronger binding
# Conditions in all cases: glycan notation: IUPAC condensed, linker removed
# Fuc(a1-2)Gal(b1-3)GalNAc = target: Fuc(a1-2)Gal(b1-3)GalNAc
# In short: (§1)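 Negative Z-scores can be read as non-binding. The Z-score is calculated within each array and then averaged across arrays of one protein sequence at different concentrations or buffers and across linkers. Arrays, 3228 in all, were curated from the Consortium for Functional Glycomics database and kept only where the protein sequence was available.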
# [1] = target: Fuc(a1-2)Gal(b1-3)GalNAc(a1-3)[Fuc(a1-2)]Gal(b1-4)GlcNAc
# In short: as §1
# Fuc(a1-2)Gal(b1-3)GlcNAc = target: Fuc(a1-2)Gal(b1-3)GlcNAc
# In short: as §1
# [2] = target: Fuc(a1-2)Gal(b1-3)GlcNAc(b1-2)Man(a1-3)[Fuc(a1-2)Gal(b1-3)GlcNAc(b1-2)Man(a1-6)]Man(b1-4)GlcNAc(b1-4)GlcNAc
# In short: as §1
# [3] = target: Fuc(a1-2)Gal(b1-3)GlcNAc(b1-3)Gal(b1-4)Glc
# In short: as §1
# Fuc(a1-2)Gal(b1-4)Glc6S = target: Fuc(a1-2)Gal(b1-4)Glc6S
# In short: as §1
# [4] = target: Fuc(a1-2)Gal(b1-4)GlcNAc(b1-3)Gal(b1-4)GlcNAc(b1-2)Man(a1-3)[Fuc(a1-2)Gal(b1-4)GlcNAc(b1-3)Gal(b1-4)GlcNAc(b1-2)Man(a1-6)]Man(b1-4)GlcNAc(b1-4)GlcNAc
# In short: as §1
# [5] = target: Fuc(a1-2)[Gal(a1-3)]Gal(b1-3)GlcNAc
# In short: as §1
# [6] = target: Fuc(a1-2)[Gal(a1-3)]Gal(b1-3)GlcNAc(b1-2)Man(a1-3)[Fuc(a1-2)[Gal(a1-3)]Gal(b1-3)GlcNAc(b1-2)Man(a1-6)]Man(b1-4)GlcNAc(b1-4)GlcNAc
# In short: as §1
# [7] = target: Fuc(a1-2)[Gal(a1-3)]Gal(b1-4)GlcNAc
# In short: as §1
# [8] = target: Fuc(a1-2)[Gal(a1-3)]Gal(b1-4)[Fuc(a1-3)]Glc
# In short: as §1
# [9] = target: Fuc(a1-2)[GalNAc(a1-3)]Gal
# In short: as §1
# [10] = target: Fuc(a1-2)[GalNAc(a1-3)]Gal(b1-3)GalNAc(b1-3)Gal(a1-4)Gal(b1-4)Glc
# In short: as §1
# [11] = target: Fuc(a1-2)[GalNAc(a1-3)]Gal(b1-3)GlcNAc(b1-2)Man(a1-3)[Fuc(a1-2)[GalNAc(a1-3)]Gal(b1-3)GlcNAc(b1-2)Man(a1-6)]Man(b1-4)GlcNAc(b1-4)GlcNAc
# In short: as §1
# [12] = target: Fuc(a1-2)[GalNAc(a1-3)]Gal(b1-4)Glc
# In short: as §1
# [13] = target: Fuc(a1-3)[Gal(b1-4)]GlcNAc(b1-6)[Gal(b1-3)GlcNAc(b1-3)]Gal(b1-4)Glc
# In short: as §1
# Fuc(a1-4)GlcNAc = target: Fuc(a1-4)GlcNAc
# In short: as §1
# [14] = target: Gal(a1-3)Gal(b1-4)GlcNAc(b1-2)Man(a1-3)[Gal(a1-3)Gal(b1-4)GlcNAc(b1-2)Man(a1-6)]Man(b1-4)GlcNAc(b1-4)GlcNAc
# In short: as §1
# [15] = target: Gal(a1-4)Gal(b1-3)GlcNAc(b1-2)Man(a1-3)[Gal(a1-4)Gal(b1-3)GlcNAc(b1-2)Man(a1-6)]Man(b1-4)GlcNAc(b1-4)GlcNAc
# In short: as §1
# [16] = target: Gal(a1-4)Gal(b1-4)GlcNAc(b1-3)Gal(b1-4)Glc
# In short: as §1
# Gal(a1-4)GlcNAc = target: Gal(a1-4)GlcNAc
# In short: as §1
# Gal(b1-3)GlcNAc(b1-2)Man = target: Gal(b1-3)GlcNAc(b1-2)Man
# In short: as §1
# [17] = target: Gal(b1-3)GlcNAc(b1-2)[Gal(b1-3)GlcNAc(b1-6)]Man(a1-6)[Gal(b1-3)GlcNAc(b1-2)Man(a1-3)]Man(b1-4)GlcNAc(b1-4)GlcNAc
# In short: as §1
# [18] = target: Gal(b1-3)GlcNAc(b1-3)Gal(b1-3)GlcNAc
# In short: as §1
# [19] = target: Gal(b1-3)GlcNAc(b1-3)Gal(b1-4)[Fuc(a1-3)]GlcNAc
# In short: as §1
# [20] = target: Gal(b1-3)GlcNAc(b1-6)Gal(b1-4)GlcNAc
# In short: as §1
# [21] = target: Gal(b1-3)GlcNAc(b1-6)GalNAc
# In short: as §1
# Gal(b1-4)GlcNAc = target: Gal(b1-4)GlcNAc
# In short: as §1
# [22] = target: Gal(b1-4)GlcNAc(a1-6)Gal(b1-4)GlcNAc
# In short: as §1
# Gal(b1-4)GlcNAc(b1-2)Man = target: Gal(b1-4)GlcNAc(b1-2)Man
# In short: as §1
binder,measurement,setting,value
B1,glycan array binding signal (z-score),Fuc(a1-2)Gal(b1-3)GalNAc,-0.448
same,glycan array binding signal (z-score),[1],-0.426
same,glycan array binding signal (z-score),Fuc(a1-2)Gal(b1-3)GlcNAc,-0.263
same,glycan array binding signal (z-score),[2],8.31
same,glycan array binding signal (z-score),[3],-0.301
same,glycan array binding signal (z-score),Fuc(a1-2)Gal(b1-4)Glc6S,-0.232
same,glycan array binding signal (z-score),[4],2.29
same,glycan array binding signal (z-score),[5],-0.419
same,glycan array binding signal (z-score),[6],9.25
same,glycan array binding signal (z-score),[7],-0.199
same,glycan array binding signal (z-score),[8],-0.231
same,glycan array binding signal (z-score),[9],-0.215
same,glycan array binding signal (z-score),[10],-0.369
same,glycan array binding signal (z-score),[11],1.23
same,glycan array binding signal (z-score),[12],-0.321
same,glycan array binding signal (z-score),[13],-0.44
same,glycan array binding signal (z-score),Fuc(a1-4)GlcNAc,-0.18
same,glycan array binding signal (z-score),[14],3
same,glycan array binding signal (z-score),[15],0.016
same,glycan array binding signal (z-score),[16],-0.391
same,glycan array binding signal (z-score),Gal(a1-4)GlcNAc,-0.226
same,glycan array binding signal (z-score),Gal(b1-3)GlcNAc(b1-2)Man,0.056
same,glycan array binding signal (z-score),[17],5.87
same,glycan array binding signal (z-score),[18],0.03
same,glycan array binding signal (z-score),[19],-0.515
same,glycan array binding signal (z-score),[20],-0.27
same,glycan array binding signal (z-score),[21],-0.344
same,glycan array binding signal (z-score),Gal(b1-4)GlcNAc,-0.29
same,glycan array binding signal (z-score),[22],-0.203
same,glycan array binding signal (z-score),Gal(b1-4)GlcNAc(b1-2)Man,-0.28
